Compounds with a hit are over-represented: about 3.4% of the library has one in this group of screens.
FBW7 activator – human FBW7 E3 ligase activation, primary screen. Q969H0. AID 1259310. 0.13% of 650,000 active. AlphaScreen FBW7–phospho-cyclin E peptide binding, activator screen. normalized activity (activation), % at 26.1 µM; in the data active = normalized activity above about 1.9%;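 note: purified mutant Fbw7 with reduced substrate affinity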
MITF primary – blocks human microphthalmia-associated transcription factor; inhibition, % at 2.6 µM; 0.91% of 650,000 active; O75030; AlphaScreen MITF homodimerization, bead proximity signal; in the data active = inhibition above about 50%;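 note: 0% = vehicle wells with protein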
GPR151 ag – activators of human GPR151; activation, % at 11.2 µM; PathHunter beta-arrestin GPR151 cells, luminescence; AID 1508602; 1% of 650,000 active; Q8TDV0; in the data active = activation above about 4.9%;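 note: 0% = median of compound wells and 100% = cells with positive control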
Target sequence (Q8TDV0 whole entry, looked up): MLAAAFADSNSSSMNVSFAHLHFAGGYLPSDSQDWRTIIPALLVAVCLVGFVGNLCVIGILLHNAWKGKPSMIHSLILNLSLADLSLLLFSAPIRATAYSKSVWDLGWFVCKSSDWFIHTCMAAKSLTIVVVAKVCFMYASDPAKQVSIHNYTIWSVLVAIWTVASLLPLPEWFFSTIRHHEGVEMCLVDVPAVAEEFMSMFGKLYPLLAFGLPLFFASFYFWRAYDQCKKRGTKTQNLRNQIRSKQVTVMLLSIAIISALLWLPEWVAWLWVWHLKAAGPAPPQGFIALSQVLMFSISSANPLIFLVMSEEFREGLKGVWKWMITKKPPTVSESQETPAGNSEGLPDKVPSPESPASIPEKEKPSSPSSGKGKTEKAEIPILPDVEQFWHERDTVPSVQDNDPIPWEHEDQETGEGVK
TEAD-YAP inh – TEAD-YAP interaction inhibition; inhibition, % at 9.12 µM; AID 1259422; 1.4% of 640,000 active; HEK-TIYL cells, TEAD-Gal4/YAP UAS-luciferase luminescence; in the data active = inhibition above about 32%;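 note: 0% = median of test compound wells and 100% = reference inhibitor wells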
MITF inh conf – human MITF inhibition, confirmation; shares compounds with MITF primary; AlphaScreen MITF homodimerization, biotin/His-MITF beads; inhibition, % at 2.6 µM; 16% of 4,700 active;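 active = inhibition above a cutoff derived from the DMSO control wells, cut at about 28% in these data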;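 note: 0% = MITF dimer wells with DMSO only; inhibitors lower the bead chemiluminescence by keeping MITF from dimerizing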
AS interf ctr – AlphaScreen optical interference, counter-screen | shares compounds with MITF primary | LysRS AlphaScreen counterscreen, signal interference, triplicate | inhibition, % at 2.6 µM | 7.6% of 4,700 active | AID 1259376;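 active = inhibition above a cutoff derived from the DMSO control wells, cut at about 30% in these data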
* marks the source's active call; other numbers are inactive results; / = no result shown.

SMILES	FBW7 activator	MITF primary	GPR151 ag	TEAD-YAP inh	MITF inh conf	AS interf ctr
NCC(=O)Nc1c2c(nc3c1CCC3)CCC2	0	62*	0	1	-1	0
CC1(C)C(=O)NCCN1C(=O)c1cc2ccccc2oc1=O	0	-5	0	7	/	/
CCc1nc(SCC(=O)c2ccc(OC)cc2)n[nH]1	0	51*	0	-8	8	13
O=C(Cn1c(=O)oc2cc(S(=O)(=O)N3CCCCC3)ccc21)Nc1ccccn1	0	-4	0	-2	/	/
O=S(=O)(c1cccc(Cl)c1)N1CCN(Cc2c(O)ccc3ccccc23)CC1	0	7	4	1	/	/
O=[N+]([O-])c1ccccc1OCCCOc1ccccc1[N+](=O)[O-]	0	12	2	-71	/	/
CCC(C)(C)n1nnnc1CN(Cc1cccnc1)Cc1cc2cc(C)ccc2[nH]c1=O	1	-8	-1	-12	/	/
Cc1ccc(NC(=O)CSC2=C(C#N)C(c3ccccc3C)C3=C(CCCC3=O)N2)c(C)c1 (stereo unspecified)	0	17	1	9	/	/
CC1=CC(C)(C)Nc2cc3c(cc21)OCO3	0	29	0	-3	/	/
COc1ccc(OC)c(NS(=O)(=O)c2ccc([N+](=O)[O-])cc2)c1	0	-4	-1	4	/	/
Fc1ccccc1CN1CCN(Cc2c[nH]c3ccccc23)CC1	0	65*	2	15	-2	-1
CN(C)c1ccc(N=c2cc(-c3ccccc3)cc(-c3ccccc3)s2)cc1	0	54*	-2	-3	12	17
C#CCNCC(O)COc1ccc(OCC)cc1 (stereo unspecified)	0	66*	-1	-21	3	7
CC(=O)Nc1cc(N2C(=O)C3C4C=CC(C4)C3C2=O)ccc1Cl (stereo unspecified)	0	-16	2	-3	/	/
CNc1nc(-c2ccccn2)nnc1-c1ccccc1	0	108*	-1	-6	107*	98*
COc1cc(OC)c(OC)cc1CN1CCC(N2CC(C)OC(C)C2)CC1 (stereo unspecified)	0	89*	0	9	-8	-6
Nc1c(C(=O)c2ccccc2F)sc2c1c(=O)[nH]c(=O)n2CCc1ccccc1	0	-5	1	4	/	/
O=C(O)CC(CCc1ccccc1)CC(=O)O	0	61*	0	18	18	16
C=CCOc1ccc(/C=C2/SC(N3CCN(C)CC3)=NC2=O)cc1	0	5	2	6	/	/
O=C(c1cc(-c2ccccc2F)no1)N1CCN(c2ccccc2)CC1	0	9	0	-6	/	/
CS(=O)(=O)N1CCC(N2CCN(Cc3ccccc3)CC2)CC1	0	54*	1	-3	7	20
O=C(CCn1nnc2ccccc21)N/N=C\c1cc([N+](=O)[O-])ccc1O	0	42	1	10	/	/
COc1ccc(OC)c(C=C2C(=O)OC(C)(c3ccccc3)OC2=O)c1 (stereo unspecified)	0	22	1	-8	/	/
CCn1c(-c2ccc(Cl)cc2)csc1=Nc1ccccc1	0	25	0	-28	/	/
COc1ccccc1/C=C/CN1CC(C)OC(C)C1 (stereo unspecified)	0	53*	3	2	0	-2
SMILES	FBW7 activator	MITF primary	GPR151 ag	TEAD-YAP inh	MITF inh conf	AS interf ctr
CCN1CCC(Oc2ccc(-c3ccc(COC)cc3)cc2)CC1	0	7	4	-30	/	/
O=[N+]([O-])c1ccccc1OCCCCN1CCNCC1	0	67*	0	-10	4	6
Cc1cc(C)cc(-n2c(C)cc(/C=C(\C#N)c3ccc(Cl)cc3)c2C)c1	0	-1	1	-2	/	/
COc1ccc(CNCCSc2nccn2C)cc1	0	70*	1	-6	12	15
CC(C)C(=O)NCC1CCC2(CCN(Cc3cnn(-c4ccccc4)c3)CC2)O1 (stereo unspecified)	0	18	-1	4	/	/
COc1ccc(S(=O)(=O)/N=C2/C=C(Nc3ccccc3)C(=O)c3ccccc32)cc1	0	28	-1	-11	/	/
COc1cccc(CN2CCN(C(=O)c3cccnc3)CC2)c1	0	70*	1	6	15	-6
COc1cccc2cc(-c3csc(Nc4cccc(F)c4)n3)c(=O)oc12	0	55*	-1	-6	13	19
COc1cccc(C(=O)N2CCN(Cc3ccccc3[N+](=O)[O-])CC2)c1	0	48	0	-3	/	/
CCOc1ccc(CN2CCN(Cc3ccc(OCC)cc3)CC2)cc1	0	51*	1	9	-1	-4
CC(C)(C)c1ccc(C(=O)NCC(=O)OCC(=O)Nc2ccc([N+](=O)[O-])cc2Cl)cc1	0	4	0	-5	/	/
COc1ccc(C(=O)N2CCN(Cc3ccc4c(c3)OCO4)CC2)cc1	0	55*	0	-3	4	14
COc1ccc(OCC(O)CN2CCN(CCc3ccccn3)CC2)c(C(C)(C)C)c1 (stereo unspecified)	0	81*	1	-2	-13	-4
